{"source": "PubChem BioAssay (EPA / NIEHS)", "key": {"[1]": {"target": "human Protein Tyrosine Phosphatase Non-receptor Type 6 (PTPN6), PTPN6 (gene 5777) (UniProt P29350)", "sequence (P29350 whole entry, looked up)": "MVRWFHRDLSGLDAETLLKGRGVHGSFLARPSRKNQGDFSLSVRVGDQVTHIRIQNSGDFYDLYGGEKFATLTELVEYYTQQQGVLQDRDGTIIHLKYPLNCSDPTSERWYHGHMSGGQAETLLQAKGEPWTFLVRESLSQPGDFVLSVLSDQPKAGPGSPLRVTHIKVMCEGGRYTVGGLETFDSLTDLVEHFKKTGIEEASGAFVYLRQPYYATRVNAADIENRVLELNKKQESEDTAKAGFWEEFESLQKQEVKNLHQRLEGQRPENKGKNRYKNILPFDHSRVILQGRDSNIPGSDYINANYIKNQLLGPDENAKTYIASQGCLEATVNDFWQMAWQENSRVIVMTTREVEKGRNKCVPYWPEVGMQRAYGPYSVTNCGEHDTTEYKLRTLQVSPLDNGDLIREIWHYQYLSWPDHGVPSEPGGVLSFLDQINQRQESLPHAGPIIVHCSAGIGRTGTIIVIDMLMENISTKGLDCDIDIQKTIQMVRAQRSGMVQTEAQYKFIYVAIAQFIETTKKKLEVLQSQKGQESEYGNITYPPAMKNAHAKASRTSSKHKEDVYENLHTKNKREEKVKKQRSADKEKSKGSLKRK", "test": "NVS_ENZ_hPTPN6: NovaScreen (NVS) Enzymatic Assay for human Protein Tyrosine Phosphatase Non-receptor Type 6 (PTPN6) (AID 2283210)", "how_it_was_run": "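Recombinant human PTPN6 from SF9 cells, enzyme activity followed by fluorescence after mobility-shift separation of substrate and product at 1.33 h. Chemicals first tested at a single 25 uM in duplicate, then confirmed across concentration series; loss of signal relative to DMSO.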"}, "[2]": {"target": "human Protein Tyrosine Phosphatase Non-receptor Type 9 (PTPN9), PTPN9 (gene 5780) (UniProt P43378)", "sequence (P43378 whole entry, looked up)": "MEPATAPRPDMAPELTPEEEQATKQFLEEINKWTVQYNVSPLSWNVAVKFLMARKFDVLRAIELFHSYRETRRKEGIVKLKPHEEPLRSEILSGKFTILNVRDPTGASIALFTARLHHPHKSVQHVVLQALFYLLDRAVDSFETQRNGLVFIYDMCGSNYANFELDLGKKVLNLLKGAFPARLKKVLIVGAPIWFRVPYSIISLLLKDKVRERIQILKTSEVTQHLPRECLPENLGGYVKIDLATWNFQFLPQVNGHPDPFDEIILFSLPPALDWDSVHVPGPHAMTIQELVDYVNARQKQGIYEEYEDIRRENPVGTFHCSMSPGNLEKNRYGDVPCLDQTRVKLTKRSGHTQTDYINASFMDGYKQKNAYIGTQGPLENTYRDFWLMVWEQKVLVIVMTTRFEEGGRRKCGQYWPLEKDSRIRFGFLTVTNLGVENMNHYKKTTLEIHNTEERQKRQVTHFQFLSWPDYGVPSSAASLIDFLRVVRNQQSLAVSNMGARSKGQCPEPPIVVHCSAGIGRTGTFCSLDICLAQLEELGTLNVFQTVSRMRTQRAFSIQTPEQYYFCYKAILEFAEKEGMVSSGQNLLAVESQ", "test": "NVS_ENZ_hPTPN9: NovaScreen (NVS) Enzymatic Assay for human Protein Tyrosine Phosphatase Non-receptor Type 9 (PTPN9) (AID 2283209)", "how_it_was_run": "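Sf9-expressed enzyme in a cell-free assay, fluorescence read 1.33 h after dosing with mobility-shift separation of substrate and product. Tested at 25 uM in duplicate, then up to 50 uM; signal loss versus DMSO.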"}, "[3]": {"target": "human Phosphatase and Tensin Homolog (PTEN), PTEN (gene 5728) (UniProt P60484)", "sequence (P60484 whole entry, looked up)": "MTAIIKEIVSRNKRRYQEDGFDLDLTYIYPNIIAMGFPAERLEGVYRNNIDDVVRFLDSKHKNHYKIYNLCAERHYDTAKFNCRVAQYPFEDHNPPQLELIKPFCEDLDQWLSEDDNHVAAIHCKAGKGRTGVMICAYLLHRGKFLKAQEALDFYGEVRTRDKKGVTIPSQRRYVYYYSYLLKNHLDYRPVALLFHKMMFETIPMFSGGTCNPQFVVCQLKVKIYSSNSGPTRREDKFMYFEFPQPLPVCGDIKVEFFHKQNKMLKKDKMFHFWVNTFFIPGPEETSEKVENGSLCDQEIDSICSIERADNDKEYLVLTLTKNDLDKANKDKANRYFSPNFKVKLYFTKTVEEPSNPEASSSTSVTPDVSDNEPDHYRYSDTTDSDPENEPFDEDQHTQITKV", "test": "NVS_ENZ_hPTEN: NovaScreen (NVS) Enzymatic Assay for human Phosphatase and Tensin Homolog (PTEN) (AID 2283203)", "how_it_was_run": "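Loss of fluorescent product signal after mobility-shift separation reports PTEN activity, recombinant human enzyme, 1 h after compound addition. Single 25 uM duplicate screen, then concentration-response on actives; DMSO baseline.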"}, "[4]": {"target": "human Protein Tyrosine Phosphatase Receptor Type C (PTPRC), PTPRC (gene 5788) (UniProt P08575)", "sequence (P08575 whole entry, looked up)": "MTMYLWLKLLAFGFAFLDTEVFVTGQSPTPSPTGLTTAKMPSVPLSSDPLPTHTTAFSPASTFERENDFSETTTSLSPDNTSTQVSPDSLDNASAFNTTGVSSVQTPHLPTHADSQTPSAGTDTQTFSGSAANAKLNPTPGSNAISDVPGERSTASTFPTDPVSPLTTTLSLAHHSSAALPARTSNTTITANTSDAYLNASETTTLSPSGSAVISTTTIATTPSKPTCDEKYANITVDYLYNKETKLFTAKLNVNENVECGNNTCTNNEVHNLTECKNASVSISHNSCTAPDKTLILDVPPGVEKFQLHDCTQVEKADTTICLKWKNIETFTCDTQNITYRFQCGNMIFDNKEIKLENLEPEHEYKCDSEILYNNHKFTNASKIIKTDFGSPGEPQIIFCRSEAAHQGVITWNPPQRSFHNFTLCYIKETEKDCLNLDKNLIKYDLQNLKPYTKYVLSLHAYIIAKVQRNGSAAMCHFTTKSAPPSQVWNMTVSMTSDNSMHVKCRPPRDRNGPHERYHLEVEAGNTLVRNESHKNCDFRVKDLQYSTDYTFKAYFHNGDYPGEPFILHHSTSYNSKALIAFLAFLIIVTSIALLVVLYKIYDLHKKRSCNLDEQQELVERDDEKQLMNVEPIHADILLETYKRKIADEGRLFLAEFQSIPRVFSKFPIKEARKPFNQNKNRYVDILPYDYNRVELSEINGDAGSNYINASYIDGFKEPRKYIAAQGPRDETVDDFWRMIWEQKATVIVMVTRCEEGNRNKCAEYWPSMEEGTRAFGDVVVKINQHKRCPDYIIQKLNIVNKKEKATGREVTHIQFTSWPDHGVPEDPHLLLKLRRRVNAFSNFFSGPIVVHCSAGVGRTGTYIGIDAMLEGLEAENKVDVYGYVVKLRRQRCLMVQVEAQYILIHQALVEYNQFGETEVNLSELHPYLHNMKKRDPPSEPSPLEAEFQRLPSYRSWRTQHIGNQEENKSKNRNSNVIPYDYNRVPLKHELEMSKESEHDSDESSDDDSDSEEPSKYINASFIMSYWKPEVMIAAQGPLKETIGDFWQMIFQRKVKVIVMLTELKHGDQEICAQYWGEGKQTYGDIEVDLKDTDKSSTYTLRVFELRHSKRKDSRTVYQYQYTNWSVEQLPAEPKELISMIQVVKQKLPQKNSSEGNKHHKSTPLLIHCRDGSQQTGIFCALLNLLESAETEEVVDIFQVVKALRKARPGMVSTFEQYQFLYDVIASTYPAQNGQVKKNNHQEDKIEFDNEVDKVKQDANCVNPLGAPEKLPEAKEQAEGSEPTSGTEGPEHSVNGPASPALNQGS", "test": "NVS_ENZ_hPTPRC: NovaScreen (NVS) Enzymatic Assay for human Protein Tyrosine Phosphatase Receptor Type C (PTPRC) (AID 2283212)", "how_it_was_run": "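Absorbance-based phosphatase activity of human PTPRC protein extracted from yeast was measured 1 h post-dosing. Compounds first tested at 25 uM in duplicate, then those passing threshold in singleton concentration series to 50 uM.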"}, "PPP2CA (gene 5515)": {"target": "PPP2CA (gene 5515) (UniProt P67775)", "sequence (P67775 whole entry, looked up)": "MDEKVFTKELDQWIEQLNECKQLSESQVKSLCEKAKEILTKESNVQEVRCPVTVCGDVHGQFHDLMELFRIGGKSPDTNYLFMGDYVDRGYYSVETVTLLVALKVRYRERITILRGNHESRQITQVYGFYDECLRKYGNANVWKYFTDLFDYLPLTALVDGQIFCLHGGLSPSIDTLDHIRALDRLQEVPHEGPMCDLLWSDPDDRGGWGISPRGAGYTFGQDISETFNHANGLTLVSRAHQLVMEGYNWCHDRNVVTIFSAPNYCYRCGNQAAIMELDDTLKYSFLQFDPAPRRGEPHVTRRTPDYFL", "test": "NVS_ENZ_hPPP2CA: NovaScreen (NVS) Enzymatic Assay for human Protein Phosphatase 2 Aatalytic subunit Alpha (PPP2CA) (AID 2283199)", "how_it_was_run": "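Cell-free phosphatase activity: fluorescent substrate turnover by recombinant human enzyme, resolved by mobility shift at 1.33 h. Compounds passing the 25 uM duplicate primary screen were rerun in singleton series with a 50 uM top concentration.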"}, "[5]": {"target": "human Phosphoinositide 3-kinase alpha (PI3Ka), PIK3CA (gene 5290) (UniProt P42336)", "sequence (P42336 whole entry, looked up)": "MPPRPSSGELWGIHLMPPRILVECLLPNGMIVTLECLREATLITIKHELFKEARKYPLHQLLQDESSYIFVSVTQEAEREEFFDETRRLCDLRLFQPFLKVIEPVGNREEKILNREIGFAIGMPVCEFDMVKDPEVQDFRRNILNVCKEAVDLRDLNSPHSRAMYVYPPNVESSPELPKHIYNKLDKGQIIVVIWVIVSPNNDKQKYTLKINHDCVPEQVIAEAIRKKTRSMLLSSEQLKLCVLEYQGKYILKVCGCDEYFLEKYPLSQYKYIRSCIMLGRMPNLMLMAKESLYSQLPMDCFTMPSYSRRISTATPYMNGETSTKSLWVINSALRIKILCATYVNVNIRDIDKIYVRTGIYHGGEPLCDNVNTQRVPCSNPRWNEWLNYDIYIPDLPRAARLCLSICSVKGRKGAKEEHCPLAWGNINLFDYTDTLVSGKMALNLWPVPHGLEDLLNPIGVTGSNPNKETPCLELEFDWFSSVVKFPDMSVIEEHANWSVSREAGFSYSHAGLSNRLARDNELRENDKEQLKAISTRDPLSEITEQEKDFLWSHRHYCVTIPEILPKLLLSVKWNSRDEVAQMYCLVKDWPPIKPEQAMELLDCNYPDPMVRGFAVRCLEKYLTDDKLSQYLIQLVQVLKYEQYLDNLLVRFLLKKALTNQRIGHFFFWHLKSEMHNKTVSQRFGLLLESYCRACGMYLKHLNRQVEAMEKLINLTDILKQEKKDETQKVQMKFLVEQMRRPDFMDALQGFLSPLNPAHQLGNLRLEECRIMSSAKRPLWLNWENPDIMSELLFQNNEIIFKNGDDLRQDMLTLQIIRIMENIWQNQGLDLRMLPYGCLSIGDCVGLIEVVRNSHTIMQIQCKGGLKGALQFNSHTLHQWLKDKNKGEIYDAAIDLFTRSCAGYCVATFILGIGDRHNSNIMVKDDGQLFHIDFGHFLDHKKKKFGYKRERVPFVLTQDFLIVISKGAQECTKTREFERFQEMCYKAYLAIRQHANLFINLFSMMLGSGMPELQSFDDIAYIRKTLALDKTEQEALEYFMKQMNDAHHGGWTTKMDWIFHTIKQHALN", "test": "NVS_ENZ_hPI3Ka: NovaScreen (NVS) Enzymatic Assay for human Phosphoinositide 3-kinase alpha (PI3Ka) (AID 2283196)", "how_it_was_run": "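Chemicals were first screened at 25 uM in duplicate, then hits were run as concentration series up to 50 uM. Enzyme activity was measured by fluorescence after mobility-shift separation, with loss of signal relative to DMSO taken as activity.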"}, "[6]": {"target": "Tyrosine-protein phosphatase non-receptor type 11 (Homo sapiens) (UniProt Q06124)", "sequence (Q06124 whole entry, looked up)": "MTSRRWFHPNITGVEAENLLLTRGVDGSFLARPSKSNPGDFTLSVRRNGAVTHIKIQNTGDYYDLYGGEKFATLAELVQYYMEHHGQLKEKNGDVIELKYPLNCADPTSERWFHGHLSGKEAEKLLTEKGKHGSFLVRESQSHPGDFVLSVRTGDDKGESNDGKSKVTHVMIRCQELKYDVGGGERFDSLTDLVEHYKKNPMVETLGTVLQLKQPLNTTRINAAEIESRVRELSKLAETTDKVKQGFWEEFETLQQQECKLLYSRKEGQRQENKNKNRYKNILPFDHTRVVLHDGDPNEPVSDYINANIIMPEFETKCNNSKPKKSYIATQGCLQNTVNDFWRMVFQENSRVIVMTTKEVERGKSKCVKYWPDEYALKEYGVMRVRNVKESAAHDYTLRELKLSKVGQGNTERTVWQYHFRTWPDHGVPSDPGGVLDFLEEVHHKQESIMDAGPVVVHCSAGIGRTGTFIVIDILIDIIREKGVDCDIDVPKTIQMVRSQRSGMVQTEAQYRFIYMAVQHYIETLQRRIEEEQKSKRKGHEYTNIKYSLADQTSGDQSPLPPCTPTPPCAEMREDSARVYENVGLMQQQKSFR", "test": "NVS_ENZ_hPTPN11: NovaScreen (NVS) Enzymatic Assay for human Protein Tyrosine Phosphatase Non-receptor Type 11 (PTPN11) (AID 2283202)", "how_it_was_run": "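Compounds first tested in duplicate at 25 uM; those reaching ~30% inhibition rerun in singleton concentration-response, top 50 uM. Phosphatase activity measured after 0.5 h by fluorescence with mobility-shift separation, relative to DMSO.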"}, "[7]": {"target": "Serine/threonine-protein phosphatase PP1-alpha catalytic subunit (Homo sapiens) (UniProt P62136)", "test": "NVS_ENZ_hPPP1CA: NovaScreen (NVS) Enzymatic Assay for human Protein Phosphatase 1 Aatalytic subunit Alpha (PPP1CA) (AID 2283200)", "how_it_was_run": "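Chemicals were first screened in duplicate at 25 uM, and those passing threshold (e.g. 30% inhibition) were run as concentration series to 50 uM. Cell-free recombinant protein, 1.33 h read, fluorescent substrate/product mobility-shift detection, normalised to DMSO.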"}, "[8]": {"target": "Tyrosine-protein phosphatase non-receptor type 12 (Homo sapiens) (UniProt Q05209)", "test": "NVS_ENZ_hPTPN12: NovaScreen (NVS) Enzymatic Assay for human Protein Tyrosine Phosphatase Non-receptor Type 12 (PTPN12) (AID 2283204)", "how_it_was_run": "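Single-concentration duplicates (25 uM) preceded singleton concentration-response up to 50 uM for chemicals passing threshold. Cell-free recombinant PTPN12 activity was read 1.33 h after dosing via fluorescence after mobility-shift separation; loss of signal versus DMSO.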"}, "[9]": {"target": "Tyrosine-protein phosphatase non-receptor type 13 (Homo sapiens) (UniProt Q12923)", "test": "NVS_ENZ_hPTPN13: NovaScreen (NVS) Enzymatic Assay for human Protein Tyrosine Phosphatase Non-receptor Type 13 (PTPN13) (AID 2283205)", "how_it_was_run": "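Screened first at a single 25 uM in duplicate; compounds passing the threshold (e.g. 30% inhibition) were rerun in concentration series, top 50 uM. Recombinant enzyme, fluorescent substrate, mobility-shift separation, 0.5 h read. Data fitted as inhibition relative to DMSO.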"}, "[10]": {"target": "human Raf-1 Proto-Oncogene, serine/threonine Kinase (RAF1), RAF1 (gene 5894) (UniProt P04049)", "test": "NVS_ENZ_hRAF1: NovaScreen (NVS) Enzymatic Assay for human Raf-1 Proto-Oncogene, serine/threonine Kinase (RAF1) (AID 2283216)", "how_it_was_run": "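Single-point screening at 25 uM (duplicate), followed by singleton concentration-response to 50 uM maximum for chemicals exceeding threshold. Enzyme activity from fluorescent substrate-product mobility-shift separation after 1 h, relative to DMSO.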"}, "[11]": {"target": "human Sirtuin 1 (SIRT1), SIRT1 (gene 23411) (UniProt Q96EB6)", "test": "NVS_ENZ_hSIRT1: NovaScreen (NVS) Enzymatic Assay for human Sirtuin 1 (SIRT1) (AID 2283219)", "how_it_was_run": "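Cell-free recombinant SIRT1 with a fluorescent substrate; substrate and product separated by electrophoretic mobility shift and read by fluorescence intensity, 1 h after dosing. Primary screen at 25 uM in duplicate; hits re-run in concentration-response up to 50 uM, relative to DMSO.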"}, "[12]": {"target": "human Rho Associated Coiled-coil Containing Protein Kinase 1 (ROCK1), ROCK1 (gene 6093) (UniProt Q13464)", "test": "NVS_ENZ_hROCK1: NovaScreen (NVS) Enzymatic Assay for human Rho Associated Coiled-coil Containing Protein Kinase 1 (ROCK1) (AID 2283214)", "how_it_was_run": "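Compounds first run in duplicate at 25 uM against recombinant human ROCK1, then followed in concentration series. Kinase activity was read 1 h post-dosing by fluorescence with mobility-shift separation, as signal loss relative to DMSO.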"}, "[13]": {"target": "human Phosphodiesterase 4A1 (PDE4A1), PDE4A (gene 5141) (UniProt P27815)", "test": "NVS_ENZ_hPDE4A1: NovaScreen (NVS) Enzymatic Assay for human Phosphodiesterase 4A1 (PDE4A1) (AID 2283191)", "how_it_was_run": "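Fluorescent substrate turnover by recombinant PDE4A1 read after 1 h by mobility-shift separation. Primary duplicate screen at 25 uM; hits retested in concentration series with a 50 uM maximum, relative to DMSO.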"}, "[14]": {"target": "human Sirtuin 2 (SIRT2), SIRT2 (gene 22933) (UniProt Q8IXJ6)", "test": "NVS_ENZ_hSIRT2: NovaScreen (NVS) Enzymatic Assay for human Sirtuin 2 (SIRT2) (AID 2283217)", "how_it_was_run": "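Single-point duplicate screen at 25 uM, then concentration-response (max 50 uM) for chemicals passing threshold. Enzyme activity of recombinant human SIRT2 measured after 1 hr by fluorescence with mobility-shift separation of product; DMSO baseline.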"}, "[15]": {"target": "human Phosphodiesterase 10 (PDE10), PDE10A (gene 10846) (UniProt Q9Y233)", "test": "NVS_ENZ_hPDE10: NovaScreen (NVS) Enzymatic Assay for human Phosphodiesterase 10 (PDE10) (AID 2283195)", "how_it_was_run": "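Biochemical single-readout PDE10A assay, cell-free, extracted protein. Compounds first screened at 25 uM in duplicate, hits then titrated to 50 uM max. Activity measured after 1 h; loss-of-signal fitted against DMSO negative control.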"}}, "note": "Records with an inconclusive call do not appear. Active and inactive are the calls of the source. Rule for the calls: active = hit-call score of the fitted dose curve at least 0.9, where 1 is the maximum; inconclusive = response in the unintended direction; inactive = score below 0.9."}
{"compound": "ClC(Cl)c1ccccc1", "values": [{"measurement": "outcome", "setting": "[1]", "result": "inactive"}]}
{"compound": "CCC(C)(C)c1ccc(O)cc1", "values": [{"measurement": "AC50", "setting": "[2]", "result": "42.1 µM (active)"}]}
{"compound": "ClC(Cl)=C(c1ccc(Cl)cc1)c1ccccc1Cl", "values": [{"measurement": "outcome", "setting": "[3]", "result": "inactive"}]}
{"compound": "Clc1ccc(Oc2ccccc2)cc1", "values": [{"measurement": "outcome", "setting": "[3]", "result": "inactive"}]}
{"compound": "Cc1ccc(N)cc1N", "values": [{"measurement": "AC50", "setting": "[4]", "result": "32.2 µM (active)"}]}
{"compound": "ClC(Cl)(Cl)c1ccccc1", "values": [{"measurement": "outcome", "setting": "PPP2CA (gene 5515)", "result": "inactive"}]}
{"compound": "CCOP(=S)(OCC)SCSc1ccc(Cl)cc1", "values": [{"measurement": "outcome", "setting": "[3]", "result": "inactive"}]}
{"compound": "OCC1CO1", "note": "(configuration not stated)", "values": [{"measurement": "outcome", "setting": "[2]", "result": "inactive"}]}
{"compound": "Cc1ccc(C(=O)Cl)cc1", "values": [{"measurement": "outcome", "setting": "[3]", "result": "inactive"}]}
{"compound": "Cc1ccc(O)cc1C", "values": [{"measurement": "outcome", "setting": "[4]", "result": "inactive"}]}
{"compound": "CC1(C)CN=C(NN=C(/C=C/c2ccc(C(F)(F)F)cc2)/C=C/c2ccc(C(F)(F)F)cc2)NC1", "values": [{"measurement": "AC50", "setting": "[5]", "result": "14.1 µM (active)"}, {"measurement": "AC50", "setting": "[6]", "result": "13.4 µM (active)"}]}
{"compound": "CC(C)(C)OOC(C)(C)C", "values": [{"measurement": "outcome", "setting": "PPP2CA (gene 5515)", "result": "inactive"}, {"measurement": "outcome", "setting": "[7]", "result": "inactive"}, {"measurement": "outcome", "setting": "[6]", "result": "inactive"}, {"measurement": "outcome", "setting": "[3]", "result": "inactive"}, {"measurement": "outcome", "setting": "[8]", "result": "inactive"}, {"measurement": "outcome", "setting": "[9]", "result": "inactive"}, {"measurement": "outcome", "setting": "[1]", "result": "inactive"}, {"measurement": "outcome", "setting": "[10]", "result": "inactive"}]}
{"compound": "CC(Cl)(Cl)C(=O)O", "values": [{"measurement": "outcome", "setting": "[11]", "result": "inactive"}]}
{"compound": "O=P(Oc1ccccc1)(Oc1ccccc1)Oc1ccccc1", "values": [{"measurement": "outcome", "setting": "[12]", "result": "inactive"}]}
{"compound": "CSC(C)(C)C=NO", "values": [{"measurement": "outcome", "setting": "[13]", "result": "inactive"}, {"measurement": "outcome", "setting": "[5]", "result": "inactive"}, {"measurement": "outcome", "setting": "[14]", "result": "inactive"}, {"measurement": "outcome", "setting": "[11]", "result": "inactive"}]}
{"compound": "CCOS(=O)(=O)OCC", "values": [{"measurement": "outcome", "setting": "[1]", "result": "inactive"}]}
{"compound": "c1ccc(OP(Oc2ccccc2)Oc2ccccc2)cc1", "values": [{"measurement": "outcome", "setting": "[9]", "result": "inactive"}]}
{"compound": "O=C(O)C1C(C(=O)O)C2(Cl)C(Cl)=C(Cl)C1(Cl)C2(Cl)Cl", "note": "(configuration not stated)", "values": [{"measurement": "outcome", "setting": "[1]", "result": "inactive"}]}
{"compound": "CN(C)C(=O)Cl", "values": [{"measurement": "AC50", "setting": "[2]", "result": "41.7 µM (active)"}, {"measurement": "outcome", "setting": "[1]", "result": "inactive"}]}
{"compound": "Nc1ccc([N+](=O)[O-])cc1Cl", "values": [{"measurement": "AC50", "setting": "[3]", "result": "2.67 µM (active)"}]}
{"compound": "c1nc[nH]n1", "values": [{"measurement": "outcome", "setting": "[1]", "result": "inactive"}]}
{"compound": "Cc1ccc2c(c1N)C(=O)c1ccccc1C2=O", "values": [{"measurement": "AC50", "setting": "[15]", "result": "5.53 µM (active)"}, {"measurement": "outcome", "setting": "[5]", "result": "inactive"}]}
{"compound": "CCOC(=O)c1ccccc1C(=O)OCC", "values": [{"measurement": "outcome", "setting": "[7]", "result": "inactive"}]}
{"compound": "Cc1cc(C)c(C(=O)P(=O)(c2ccccc2)c2ccccc2)c(C)c1", "values": [{"measurement": "AC50", "setting": "[15]", "result": "0.687 µM (active)"}]}
